Assay results as given in ChEMBL document CHEMBL1961873, “Compounds: GSK PKIS; Assays: Nanosyn kinase panel” (2012).

Tests used:
[1] = target: Sphingosine kinase 1 (Homo sapiens) (UniProt Q9NYA1); settings: at 1 µM;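 note: mean SPHK1 inhibition value reported from the GSK PKIS kinase panel screen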
[2] = target: T1, Sphingosine kinase 2 (Homo sapiens) (UniProt Q9NRA0); settings: at 0.1 µM
T1 sequence (whole entry): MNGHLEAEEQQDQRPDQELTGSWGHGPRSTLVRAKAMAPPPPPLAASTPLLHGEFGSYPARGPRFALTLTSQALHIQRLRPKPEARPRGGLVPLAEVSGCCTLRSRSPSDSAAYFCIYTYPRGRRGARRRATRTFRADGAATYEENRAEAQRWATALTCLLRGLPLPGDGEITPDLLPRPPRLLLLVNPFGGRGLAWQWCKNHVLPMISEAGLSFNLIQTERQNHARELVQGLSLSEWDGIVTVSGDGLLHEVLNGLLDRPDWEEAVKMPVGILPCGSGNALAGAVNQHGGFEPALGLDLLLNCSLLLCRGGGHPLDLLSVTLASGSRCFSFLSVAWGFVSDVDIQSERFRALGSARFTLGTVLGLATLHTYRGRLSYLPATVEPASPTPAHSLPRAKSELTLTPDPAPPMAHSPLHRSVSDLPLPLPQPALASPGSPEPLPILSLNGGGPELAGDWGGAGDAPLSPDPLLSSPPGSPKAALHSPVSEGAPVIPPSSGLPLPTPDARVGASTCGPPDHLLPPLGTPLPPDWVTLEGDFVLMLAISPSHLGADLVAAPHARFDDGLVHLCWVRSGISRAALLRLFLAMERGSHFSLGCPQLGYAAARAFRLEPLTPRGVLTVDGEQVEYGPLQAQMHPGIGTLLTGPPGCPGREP

[3] = target: T1, Sphingosine kinase 2 (Homo sapiens); settings: at 1 µM
[4] = target: Casein kinase II subunit alpha (Homo sapiens) (UniProt P68400); settings: at 0.1 µM
[5] = target: Casein kinase II subunit alpha (Homo sapiens) (UniProt P68400); settings: at 1 µM
[6] = target: T2, Inhibitor of nuclear factor kappa-B kinase subunit alpha (Homo sapiens) (UniProt O15111); settings: at 0.1 µM
T2 sequence (whole entry): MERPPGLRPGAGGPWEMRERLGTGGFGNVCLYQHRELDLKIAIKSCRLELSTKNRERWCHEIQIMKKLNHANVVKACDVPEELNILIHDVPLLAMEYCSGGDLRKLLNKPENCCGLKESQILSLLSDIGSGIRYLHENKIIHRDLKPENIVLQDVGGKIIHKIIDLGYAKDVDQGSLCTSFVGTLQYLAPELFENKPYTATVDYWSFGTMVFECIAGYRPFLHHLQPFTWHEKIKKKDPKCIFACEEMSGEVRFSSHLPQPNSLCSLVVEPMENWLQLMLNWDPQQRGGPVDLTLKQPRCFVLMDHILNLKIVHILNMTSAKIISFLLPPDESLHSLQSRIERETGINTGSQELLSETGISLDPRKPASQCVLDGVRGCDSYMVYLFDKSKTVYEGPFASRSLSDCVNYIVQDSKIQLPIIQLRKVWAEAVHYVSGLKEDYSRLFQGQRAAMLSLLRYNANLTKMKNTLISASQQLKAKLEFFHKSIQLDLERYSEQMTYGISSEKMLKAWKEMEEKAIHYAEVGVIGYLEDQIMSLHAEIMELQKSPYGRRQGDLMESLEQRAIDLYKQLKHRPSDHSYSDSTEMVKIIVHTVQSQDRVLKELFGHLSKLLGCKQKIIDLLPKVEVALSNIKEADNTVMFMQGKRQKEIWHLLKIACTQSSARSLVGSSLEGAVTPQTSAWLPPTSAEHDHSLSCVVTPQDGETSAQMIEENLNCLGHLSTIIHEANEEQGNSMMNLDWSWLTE

[7] = target: T2, Inhibitor of nuclear factor kappa-B kinase subunit alpha (Homo sapiens); settings: at 1 µM
[8] = target: T3, Inhibitor of nuclear factor kappa-B kinase subunit beta (Homo sapiens) (UniProt O14920); settings: at 0.1 µM
T3 sequence (whole entry): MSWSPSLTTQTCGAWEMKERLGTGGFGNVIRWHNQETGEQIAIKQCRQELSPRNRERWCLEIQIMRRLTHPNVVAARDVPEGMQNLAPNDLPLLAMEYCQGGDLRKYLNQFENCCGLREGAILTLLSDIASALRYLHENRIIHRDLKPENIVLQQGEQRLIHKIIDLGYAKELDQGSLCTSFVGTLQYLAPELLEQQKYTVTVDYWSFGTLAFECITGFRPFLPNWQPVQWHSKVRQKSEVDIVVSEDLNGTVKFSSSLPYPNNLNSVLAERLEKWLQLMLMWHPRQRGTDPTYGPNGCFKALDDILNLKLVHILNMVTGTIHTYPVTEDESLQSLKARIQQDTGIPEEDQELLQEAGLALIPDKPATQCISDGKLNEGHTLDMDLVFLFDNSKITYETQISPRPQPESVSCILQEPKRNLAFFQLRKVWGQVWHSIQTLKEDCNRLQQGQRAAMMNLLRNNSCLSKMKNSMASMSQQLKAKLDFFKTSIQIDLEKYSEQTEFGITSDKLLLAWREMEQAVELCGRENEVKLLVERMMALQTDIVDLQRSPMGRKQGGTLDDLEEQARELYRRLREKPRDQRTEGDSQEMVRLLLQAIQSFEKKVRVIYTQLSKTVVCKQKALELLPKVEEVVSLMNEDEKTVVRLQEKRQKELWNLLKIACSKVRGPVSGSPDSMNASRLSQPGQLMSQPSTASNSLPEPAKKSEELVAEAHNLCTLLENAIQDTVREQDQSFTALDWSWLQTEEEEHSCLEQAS

[9] = target: T3, Inhibitor of nuclear factor kappa-B kinase subunit beta (Homo sapiens); settings: at 1 µM
[10] = target: T4, Inhibitor of nuclear factor kappa-B kinase subunit epsilon (Homo sapiens) (UniProt Q14164); settings: at 0.1 µM
T4 sequence (whole entry): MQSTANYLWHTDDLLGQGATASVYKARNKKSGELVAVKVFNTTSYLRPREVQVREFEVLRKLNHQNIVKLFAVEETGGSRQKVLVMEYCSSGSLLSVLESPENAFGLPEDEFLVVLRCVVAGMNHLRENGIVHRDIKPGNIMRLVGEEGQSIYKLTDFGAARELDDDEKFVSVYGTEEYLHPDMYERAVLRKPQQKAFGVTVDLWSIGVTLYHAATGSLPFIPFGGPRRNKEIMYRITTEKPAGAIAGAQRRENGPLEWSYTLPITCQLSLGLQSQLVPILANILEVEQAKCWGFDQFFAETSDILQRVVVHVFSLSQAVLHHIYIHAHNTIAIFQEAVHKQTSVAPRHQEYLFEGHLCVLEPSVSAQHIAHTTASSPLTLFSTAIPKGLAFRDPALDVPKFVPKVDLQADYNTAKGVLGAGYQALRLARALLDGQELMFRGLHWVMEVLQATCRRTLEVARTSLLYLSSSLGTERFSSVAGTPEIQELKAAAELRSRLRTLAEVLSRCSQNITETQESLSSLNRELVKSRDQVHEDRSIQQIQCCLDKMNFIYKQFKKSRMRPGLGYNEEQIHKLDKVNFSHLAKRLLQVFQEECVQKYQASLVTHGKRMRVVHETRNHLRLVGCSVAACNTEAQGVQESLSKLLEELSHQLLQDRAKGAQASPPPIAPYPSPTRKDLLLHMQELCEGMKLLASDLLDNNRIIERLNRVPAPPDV

[11] = target: T4, Inhibitor of nuclear factor kappa-B kinase subunit epsilon (Homo sapiens); settings: at 1 µM
[12] = target: T5, Serine/threonine-protein kinase Nek1 (Homo sapiens) (UniProt Q96PY6); settings: at 0.1 µM
T5 sequence (whole entry): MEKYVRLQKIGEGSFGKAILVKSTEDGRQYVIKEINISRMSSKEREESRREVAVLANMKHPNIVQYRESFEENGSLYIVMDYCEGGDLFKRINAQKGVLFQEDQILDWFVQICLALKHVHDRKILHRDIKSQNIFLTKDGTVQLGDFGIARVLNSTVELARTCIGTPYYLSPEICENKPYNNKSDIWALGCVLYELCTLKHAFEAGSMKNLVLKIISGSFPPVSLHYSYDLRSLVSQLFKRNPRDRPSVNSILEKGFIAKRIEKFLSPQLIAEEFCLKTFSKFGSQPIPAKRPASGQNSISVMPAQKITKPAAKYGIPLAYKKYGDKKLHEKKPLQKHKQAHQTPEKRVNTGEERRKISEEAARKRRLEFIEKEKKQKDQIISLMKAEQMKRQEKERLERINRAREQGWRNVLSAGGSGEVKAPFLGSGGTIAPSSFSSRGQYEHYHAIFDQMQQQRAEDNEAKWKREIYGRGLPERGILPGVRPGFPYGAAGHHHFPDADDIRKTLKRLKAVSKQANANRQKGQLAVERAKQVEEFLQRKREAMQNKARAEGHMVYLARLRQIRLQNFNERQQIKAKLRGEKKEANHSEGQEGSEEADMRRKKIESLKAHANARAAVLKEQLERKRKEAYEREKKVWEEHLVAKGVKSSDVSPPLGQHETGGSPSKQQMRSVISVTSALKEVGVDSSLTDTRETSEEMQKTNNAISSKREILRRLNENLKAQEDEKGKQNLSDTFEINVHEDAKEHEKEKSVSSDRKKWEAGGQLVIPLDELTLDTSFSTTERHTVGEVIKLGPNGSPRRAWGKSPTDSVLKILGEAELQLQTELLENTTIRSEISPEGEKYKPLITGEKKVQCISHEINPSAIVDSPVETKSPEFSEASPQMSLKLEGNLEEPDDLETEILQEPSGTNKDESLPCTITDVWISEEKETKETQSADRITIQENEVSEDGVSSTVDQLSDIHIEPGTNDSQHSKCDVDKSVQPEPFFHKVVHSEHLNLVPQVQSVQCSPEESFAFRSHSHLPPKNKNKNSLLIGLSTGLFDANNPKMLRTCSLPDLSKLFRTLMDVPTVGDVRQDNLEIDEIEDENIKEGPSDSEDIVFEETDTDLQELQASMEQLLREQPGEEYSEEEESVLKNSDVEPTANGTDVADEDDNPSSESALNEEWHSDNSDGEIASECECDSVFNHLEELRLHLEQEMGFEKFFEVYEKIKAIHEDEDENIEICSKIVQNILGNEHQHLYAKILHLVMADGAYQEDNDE

[13] = target: T5, Serine/threonine-protein kinase Nek1 (Homo sapiens); settings: at 1 µM
[14] = target: T6, Serine/threonine-protein kinase Nek2 (Homo sapiens) (UniProt P51955); settings: at 0.1 µM
T6 sequence (whole entry): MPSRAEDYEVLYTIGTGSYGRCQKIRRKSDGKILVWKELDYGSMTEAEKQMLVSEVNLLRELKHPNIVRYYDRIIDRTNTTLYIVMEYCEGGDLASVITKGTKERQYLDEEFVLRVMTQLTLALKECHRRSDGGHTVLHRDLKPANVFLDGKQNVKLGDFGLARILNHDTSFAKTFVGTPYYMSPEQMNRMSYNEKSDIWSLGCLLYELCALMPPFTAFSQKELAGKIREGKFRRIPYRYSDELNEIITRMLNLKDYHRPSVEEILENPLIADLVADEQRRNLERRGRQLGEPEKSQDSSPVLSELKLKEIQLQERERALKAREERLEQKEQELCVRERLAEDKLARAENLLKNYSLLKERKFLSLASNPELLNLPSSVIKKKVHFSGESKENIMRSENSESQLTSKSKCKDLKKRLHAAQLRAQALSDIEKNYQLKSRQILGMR

[15] = target: T6, Serine/threonine-protein kinase Nek2 (Homo sapiens); settings: at 1 µM
[16] = target: Serine/threonine-protein kinase Nek6 (Homo sapiens) (UniProt Q9HC98); settings: at 0.1 µM
[17] = target: Serine/threonine-protein kinase Nek6 (Homo sapiens) (UniProt Q9HC98); settings: at 1 µM
[18] = target: Serine/threonine-protein kinase Nek7 (Homo sapiens) (UniProt Q8TDX7); settings: at 0.1 µM
[19] = target: Serine/threonine-protein kinase Nek7 (Homo sapiens) (UniProt Q8TDX7); settings: at 1 µM
[20] = target: T7, Serine/threonine-protein kinase Nek9 (Homo sapiens) (UniProt Q8TD19); settings: at 0.1 µM;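 note: reported value is the mean percent inhibition of NEK9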
T7 sequence (whole entry): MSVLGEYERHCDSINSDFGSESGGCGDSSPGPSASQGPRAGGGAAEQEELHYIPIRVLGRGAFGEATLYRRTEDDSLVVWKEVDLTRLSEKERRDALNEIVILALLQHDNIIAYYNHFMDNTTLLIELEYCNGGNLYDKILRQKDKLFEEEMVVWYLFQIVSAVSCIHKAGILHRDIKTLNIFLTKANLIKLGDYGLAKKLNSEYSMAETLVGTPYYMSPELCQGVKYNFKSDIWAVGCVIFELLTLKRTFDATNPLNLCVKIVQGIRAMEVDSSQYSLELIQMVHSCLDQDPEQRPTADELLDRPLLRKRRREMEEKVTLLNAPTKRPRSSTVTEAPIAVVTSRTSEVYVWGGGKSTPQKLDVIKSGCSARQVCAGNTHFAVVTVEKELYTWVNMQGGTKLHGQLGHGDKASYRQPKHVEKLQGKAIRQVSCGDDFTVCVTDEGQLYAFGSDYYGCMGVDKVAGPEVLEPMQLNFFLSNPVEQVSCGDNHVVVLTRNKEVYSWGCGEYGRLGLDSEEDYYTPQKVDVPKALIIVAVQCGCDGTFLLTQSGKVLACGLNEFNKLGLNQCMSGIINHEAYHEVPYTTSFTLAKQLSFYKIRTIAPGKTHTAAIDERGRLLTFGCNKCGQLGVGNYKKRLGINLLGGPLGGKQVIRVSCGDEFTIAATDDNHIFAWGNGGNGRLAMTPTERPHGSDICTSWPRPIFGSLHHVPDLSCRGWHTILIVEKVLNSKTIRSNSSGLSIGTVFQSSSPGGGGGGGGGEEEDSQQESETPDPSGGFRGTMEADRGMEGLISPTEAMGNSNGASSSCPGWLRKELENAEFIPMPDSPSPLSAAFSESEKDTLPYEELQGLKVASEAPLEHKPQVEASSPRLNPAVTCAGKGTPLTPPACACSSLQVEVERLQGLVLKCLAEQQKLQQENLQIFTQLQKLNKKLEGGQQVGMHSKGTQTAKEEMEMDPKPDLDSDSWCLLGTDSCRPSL

Sequence of Casein kinase II subunit alpha (Homo sapiens) (P68400 whole entry, looked up): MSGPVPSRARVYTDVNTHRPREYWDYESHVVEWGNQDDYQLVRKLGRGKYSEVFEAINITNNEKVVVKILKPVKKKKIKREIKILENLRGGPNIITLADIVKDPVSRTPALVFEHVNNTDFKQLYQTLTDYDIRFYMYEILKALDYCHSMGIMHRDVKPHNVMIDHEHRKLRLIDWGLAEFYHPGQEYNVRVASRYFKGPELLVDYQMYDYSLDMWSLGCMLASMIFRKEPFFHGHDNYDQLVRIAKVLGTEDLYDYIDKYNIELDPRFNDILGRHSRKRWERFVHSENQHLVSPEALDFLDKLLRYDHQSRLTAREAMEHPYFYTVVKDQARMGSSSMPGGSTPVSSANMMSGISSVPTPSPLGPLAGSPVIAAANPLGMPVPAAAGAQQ
Sequence of Serine/threonine-protein kinase Nek7 (Homo sapiens) (Q8TDX7 whole entry, looked up): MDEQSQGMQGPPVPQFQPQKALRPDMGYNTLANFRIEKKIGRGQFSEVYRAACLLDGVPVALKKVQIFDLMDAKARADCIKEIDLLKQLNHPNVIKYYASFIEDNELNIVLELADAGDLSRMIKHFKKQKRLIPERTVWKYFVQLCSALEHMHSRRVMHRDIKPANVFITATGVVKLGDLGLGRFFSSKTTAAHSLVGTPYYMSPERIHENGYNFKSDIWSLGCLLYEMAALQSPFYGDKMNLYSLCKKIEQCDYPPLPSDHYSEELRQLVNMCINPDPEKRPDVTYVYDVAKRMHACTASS
Sequence of Serine/threonine-protein kinase Nek6 (Homo sapiens) (Q9HC98 whole entry): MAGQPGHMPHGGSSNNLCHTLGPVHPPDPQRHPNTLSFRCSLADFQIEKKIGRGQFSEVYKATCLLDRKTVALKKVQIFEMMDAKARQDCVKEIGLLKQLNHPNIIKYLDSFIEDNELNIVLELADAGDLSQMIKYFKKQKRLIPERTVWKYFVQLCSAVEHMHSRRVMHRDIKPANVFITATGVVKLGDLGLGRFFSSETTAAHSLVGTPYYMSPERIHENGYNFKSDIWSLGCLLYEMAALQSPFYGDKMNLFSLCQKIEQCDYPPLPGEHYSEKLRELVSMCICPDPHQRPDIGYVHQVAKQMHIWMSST
Sequence of Sphingosine kinase 1 (Homo sapiens) (Q9NYA1 whole entry): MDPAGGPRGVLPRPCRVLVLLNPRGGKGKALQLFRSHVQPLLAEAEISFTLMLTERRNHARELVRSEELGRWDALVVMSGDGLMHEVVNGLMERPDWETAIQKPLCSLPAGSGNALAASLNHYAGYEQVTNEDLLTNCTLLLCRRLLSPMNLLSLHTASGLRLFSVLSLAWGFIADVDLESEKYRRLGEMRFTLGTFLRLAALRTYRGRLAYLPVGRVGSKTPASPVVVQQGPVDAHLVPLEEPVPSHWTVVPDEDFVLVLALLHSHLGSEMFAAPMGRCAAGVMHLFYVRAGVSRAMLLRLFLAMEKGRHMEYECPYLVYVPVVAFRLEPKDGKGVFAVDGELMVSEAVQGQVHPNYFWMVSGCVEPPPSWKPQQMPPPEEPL

With Fc1ccc(-c2c(-c3ccncc3)nc3n2CCS3)cc1 the inhibition [1] was 1.66%, the inhibition [2] was 0.08% and the inhibition [3] was 0.64%. It also gave an inhibition [4] of 2.23%, an inhibition [5] of 2.3% and an inhibition [6] of 7.58%. For the same compound, the inhibition [7] was 3.05%, the inhibition [8] was 2.88% and the inhibition [9] was 3.75%. It also gave an inhibition [10] of 4.09%, an inhibition [11] of 5.11% and an inhibition [12] of 2.32%. It also gave an inhibition [13] of 3.2%, an inhibition [14] of 2.33% and an inhibition [15] of 2.6%. It also gave an inhibition [16] of -0.57%, an inhibition [17] of 0.48% and an inhibition [18] of 3.63%. The inhibition [19] was 2.47% and the inhibition [20] was 5.56%.
